Screening data (PubChem BioAssay)
HCV inh: qHTS Assay for Inhibitors of Hepatitis C Virus (HCV); Huh7.5.1 HCVcc-Cre infection, luciferase reporter, 44 h; Potency, µM (highest dose often 41.8 µM), for the others: at the top dose activity change, negative = inhibition, actives largely listed as inhibitors; 340,000 compounds, 3.4% hits; also: % is scaled to controls: 0 for no effect and ±100 for the full control effect
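Cells seeded at 1,000/well and cultured 4 h, then compounds added followed by HCVcc-Cre virus (~0.5 moi). After 44 h further culture, luciferase substrate was added, plates held 15 min at room temperature, and luminescence read for 15 sec.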
Vaccinia mCherry: qHTS for Stage-Specific Inhibitors of Vaccinia Orthopoxvirus: mCherry Reporter Primary qHTS | Vaccinia virus mCherry reporter infection, fluorescence | Potency, µM (series often up to 36.5 µM), without a hit: at the top dose activity change, negative = inhibition, hits mostly inhibitors | 310,000 compounds, 0.63% hits; calls by dose curve; tested in A549 cells; also: % is scaled to controls: 0 for no effect and ±100 for the full control effect; nearly all actives have a fitted effect of over 35% in size
Vaccinia Venus: qHTS for Stage-Specific Inhibitors of Vaccinia Orthopoxvirus: Venus Reporter Primary qHTS; Vaccinia virus Venus reporter expression, fluorescence; Potency, µM (highest dose often 36.5 µM), for the others: top-dose activity change, negative = inhibition, actives largely listed as inhibitors; 330,000 compounds, 0.46% hits; calls by dose curve; tested in A549 cells; also: % is scaled to controls: 0 for no effect and ±100 for the full control effect; nearly all actives have a fitted effect of over 30% in size
NS1 function inh: qHTS Assay for Inhibitors of Influenza NS1 Protein Function; 270,000 compounds, 0.4% hits; Potency, µM (titrated, usually from 46.1 µM), without a hit: top-dose activity, positive = more growth; calls by dose curve; also: actives are rising curves; nearly all actives have a fitted effect of over 50% in size
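Compounds were scored for reversing the slow growth caused by influenza A NS1 in S. cerevisiae, measured by optical density at 600 nm. Assay medium contained 2% galactose at pH 6.0; NS1-free yeast of the same strain were the positive control.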
Pf growth 48h: Primary qHTS for delayed death inhibitors of the malarial parasite plastid, 48 hour incubation | AID 504832, 2011 | 310,000 compounds, 5.9% hits | P. falciparum luciferase growth in erythrocytes, 48 h | Potency, µM (titrated, usually from 28.7 µM), without a hit: at the highest dose activity change, negative = inhibition, most hits filed as inhibitors; also: % is scaled to controls: 0 for no effect and ±100 for the full control effect
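Cell-based growth assay: transgenic P. falciparum expressing firefly luciferase, cultured in red cells within RPMI 1640 containing 0.5% w/v Albumax, 24 mM bicarbonate and gentamycin. A drop in luciferase activity indicates inhibition.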
Pf growth 96h: Primary qHTS for delayed death inhibitors of the malarial parasite plastid, 96 hour incubation | P. falciparum luciferase reporter growth, 96 h | Potency, µM (doses to about 28.7 µM), inactives show top-dose activity change, negative = inhibition, actives largely listed as inhibitors | 320,000 compounds, 6.9% hits | AID 504834, 2011; also: % is scaled to controls: 0 for no effect and ±100 for the full control effect
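Delayed-death screen, second-generation endpoint: infected erythrocytes, 2% hematocrit, 0.05% parasitemia final; 96 hours at 37 C, 5% CO2; luciferase detection reagent; luminescence decrease equals reduced growth.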
An asterisk follows results filed as active; i = inactive; ? = inconclusive; . = not tested or not shown; [ ] = dose if it differs, or a comment. An excerpt weighted towards active compounds, which were near 11% of everything screened. Unless noted, calls follow the shape of the dose curve; as a rule, active = well fitted inhibition curve with a large enough effect; inconclusive = small, poorly fitted or top-dose-only effect, or another doubt; inactive = no such curve, though single readings can be large or run the other way. Potency is read from the fitted curve at half-maximal effect.

SMILES	HCV inh	Vaccinia mCherry	Vaccinia Venus	NS1 function inh	Pf growth 48h	Pf growth 96h
Cc1ccc(C(=O)N2C3=C(CCCC3)C(=O)NC23CCCCC3)cc1	9%	0%	-7%	.	?	-20%
Cc1ccc(C(=O)Nc2cccnc2)cc1S(=O)(=O)N1CCCCCC1	.	-4%	-14%	-7%	?	?
CCc1ccccc1NC(=O)CNC(=O)c1cccc(S(=O)(=O)N2CCN(Cc3ccccc3)CC2)c1	10µM*	-6%	-21%	.	?	-19%
CC(C)(C)CC(=O)O/N=C(\N)c1ccccn1	8%	-2%	-3%	-4%	113%	13µM*
CCC(C)C(NC(=O)c1ccc(Cl)cc1)C(=O)O (stereo not drawn)	7%	.	-7%	-6%	5%	.
OC(COc1cccc2ccccc12)CN1CCCC1 (stereo not drawn)	?	.	.	10%	22%	116%
CN(C)CCCN(C(=O)c1ccc(N2C(=O)CCC2=O)cc1)c1nc2c(F)cccc2s1	-12%	i	-6%	.	9%	-5%
COc1ccc(-c2nn(-c3ccccc3)cc2/C=N/n2cnnc2)cc1OC	?	.	14%	-7%	?	-14%
Cc1cccc2sc(N(CCCN(C)C)C(=O)c3ccc(C(=O)c4ccccc4)cc3)nc12	?	?	-27%	-32%	6.6µM*	-102%
O=C(O)c1ccc(NCc2nc3ccccc3n2Cc2ccccc2)cc1	4%	-18%	-13%	-67%	10%	18%
CSCCC(NS(=O)(=O)c1ccc2c(c1)OCCO2)C(=O)N(C)Cc1ccc(F)cc1 (stereo not drawn)	6%	-21%	1%	.	?	?
C/C(=N\O)c1ccn(S(=O)(=O)c2ccc(Cl)cc2)c1	16%	.	.	-1%	-2%	-23%
O=C(Nc1ccnn1C1CCN(Cc2cc3ccccc3[nH]2)CC1)C1CCOC1 (stereo not drawn)	.	.	.	1%	-14%	5.2µM*
CCOC(=O)c1ccc(NC(=O)c2cccc(S(=O)(=O)N3CCOCC3)c2)cc1	3.5µM*	.	?	-9%	6.6µM*	4%
CC(C)(C)c1ccc(S(=O)(=O)N2CCN(CC(=O)NC(=O)NC3CCCCC3)CC2)cc1	-1%	-19%	-15%	.	-21%	2.9µM*
CCOC(=O)C1(CCOc2ccccc2)CCN(Cc2cccc(-n3cccn3)c2)CC1	13µM*	.	.	-2%	?	10µM*
O=C(C1=C[C@@H](c2ccccc2)C[C@@H](OCc2ccc(CO)cc2)O1)N1CCN(Cc2ccc3c(c2)OCO3)CC1	11µM*	-22%	?	-9%	?	?
COC(=O)C(O)(CC(=O)Nc1ccc(Cl)cc1F)C(F)(F)F (stereo not drawn)	7%	-10%	-4%	-1%	-1%	24%
C=C1C2(C(=O)Nc3nccs3)CCC(C2)C1(C)C (stereo not drawn)	1%	.	.	-3%	1.2µM*	.
O=C(NCc1ccccc1Cl)C1CCN(S(=O)(=O)c2ccc(N3CCCC3=O)cc2)CC1	-4%	.	.	0%	?	9.3µM*
CCOC(=O)C1CCN(c2nc(C)cc(C)c2C#N)CC1	-3%	i	-19%	-2%	16%	1%
Cc1nc(Nc2ccc(O)cc2)c2c3c(sc2n1)CCCC3	?	11µM*	?	-8%	15µM*	?
Cc1ccc(C(=O)N/C(=C\c2ccco2)C(=O)NCCCn2ccnc2)cc1	6%	-16%	2%	4%	40%	9.3µM*
COc1cc2c(C#N)c(N3CCCCC3)nc(N)c2c(N)n1	?	?	?	-69%	-49%	-25%
CCOC(=O)[C@@H]1[C@H]2COc3ccccc3[C@H]2N2C(=O)N(c3ccc(Cl)cc3)C(=O)[C@]12C	-22%	i	9%	-12%	13µM*	8.3µM*
CC(C)(CN1CCC(Cc2ccccc2)CC1)NS(=O)(=O)c1ccccc1	-22%	.	.	-6%	12µM*	-2%
